SARS 3CLpro inh-1: SARS-CoV 3CLpro protease inhibition; 290,000 tested, 0.14% active; recombinant SARS-CoV 3CLpro, quenched FRET peptide cleavage; AID 1706; inhibition, % at 6 µM; in the data active = inhibition above about 12%
Anthrax LF prot: blocks Bacillus anthracis lethal factor protease. AID 588501. inhibition, % at 10 µM. multiplex microsphere protease cleavage assay, LF. P15917. 360,000 tested, 0.12% active; also: plate controls were buffer without enzyme for full effect and enzyme alone for no effect
Target sequence (P15917 whole entry, looked up): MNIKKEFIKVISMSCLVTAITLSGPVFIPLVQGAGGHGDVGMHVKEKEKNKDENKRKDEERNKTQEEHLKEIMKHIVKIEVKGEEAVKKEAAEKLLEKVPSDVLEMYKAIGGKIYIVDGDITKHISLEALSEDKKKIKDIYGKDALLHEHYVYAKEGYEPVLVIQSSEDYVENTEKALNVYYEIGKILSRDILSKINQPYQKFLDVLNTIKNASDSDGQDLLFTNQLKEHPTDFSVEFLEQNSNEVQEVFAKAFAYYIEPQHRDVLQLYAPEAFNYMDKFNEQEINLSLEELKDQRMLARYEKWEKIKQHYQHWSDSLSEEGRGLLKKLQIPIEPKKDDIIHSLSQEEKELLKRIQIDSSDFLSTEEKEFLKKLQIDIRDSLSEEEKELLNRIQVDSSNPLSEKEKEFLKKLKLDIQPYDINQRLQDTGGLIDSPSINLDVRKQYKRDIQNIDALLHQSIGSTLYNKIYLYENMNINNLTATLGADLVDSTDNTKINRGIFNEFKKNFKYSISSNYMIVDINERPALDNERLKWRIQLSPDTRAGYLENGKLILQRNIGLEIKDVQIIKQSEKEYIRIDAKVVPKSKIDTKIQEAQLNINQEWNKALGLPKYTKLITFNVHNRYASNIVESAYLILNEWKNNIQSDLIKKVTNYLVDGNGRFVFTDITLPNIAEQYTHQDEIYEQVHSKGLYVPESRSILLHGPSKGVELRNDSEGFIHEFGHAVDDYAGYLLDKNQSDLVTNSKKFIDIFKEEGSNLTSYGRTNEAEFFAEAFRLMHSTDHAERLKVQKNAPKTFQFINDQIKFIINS
CCHF vOTU inh: CCHFV vOTU protease inhibition; inhibition, % at 11.5 µM; Pep-AMC fluorescence; 370,000 tested, 0.55% active; in the data active = inhibition above about 30%; also: 0% = vehicle wells with enzyme and 100% = no enzyme wells
Autofluor counter: compound fluorescence in toxin protease inhibitor counterscreen; fluorescence intensity (test concentration not listed); compound autofluorescence counterscreen, microsphere flow cytometry; hits give high values; 360,000 tested, 3.1% active; in the data active = fluorescence intensity above about 16000; inconclusive = no clear call, values can overlap the other calls
BoNT A protease: BoNT A light chain protease inhibition; multiplex microsphere protease substrate cleavage, flow cytometry; 360,000 tested, 0.17% active; inhibition, % at 10 µM; AID 588499; also: plate controls were buffer without enzyme for full effect and enzyme alone for no effect
BoNT-F LC inh: blocks Botulinum neurotoxin F light chain protease; Multiplex microsphere protease cleavage assay, flow cytometry; inhibition, % at 10 µM; 360,000 tested, 0.22% active; in the data active = inhibition above about 35%, passing the limit was not always enough; inconclusive = no clear call, values can overlap the other calls; also: plate controls were buffer without enzyme for full effect and enzyme alone for no effect
SARS 3CLpro inh-2: SARS 3CLpro inhibition, confirmation assay | inhibition, % at 6 µM | 380 tested, 36% active | shares compounds with SARS 3CLpro inh-1 | AID 1879 | QFRET protease activity assay; in the data active = inhibition above about 13%
* hit, by the source's call; u = inconclusive; x = not tested or not shown. Most compounds without a hit are left out; they make up all but 3.9% or so of the library. Rule as the data show it, unless noted: active = inhibition above about 30%; inconclusive = no clear call, values can overlap the other calls; inactive = below that.

SMILES | SARS 3CLpro inh-1 | Anthrax LF prot | CCHF vOTU inh | Autofluor counter | BoNT A protease | BoNT-F LC inh | SARS 3CLpro inh-2
CCOc1ccc2c(c1)C(=O)C(=O)N2CC1COc2ccccc2O1 (stereo not drawn) | 58* | -12 | -22 | 3931 | -4 | 2 | 60*
CC(C)CCN(C(=O)CCCSc1nc2ccccc2[nH]1)c1c(N)n(Cc2ccccc2)c(=O)[nH]c1=O | x | -6 | 1 | u | -1 | -4 | x
Cn1c(=O)c2c(ncn2CC(=O)OCc2ccccc2)n(C)c1=O | -2 | 0 | -10 | u | -2 | 12 | x
COc1ccc(/C=C2/SC(=O)N(CC(=O)NCCC(C)C)C2=O)cc1OC | -1 | 2 | -9 | 4196 | -1 | 1 | x
CCOC(=O)CSc1n[nH]c(NC(=O)CC)n1 | 0 | 0 | 8 | 3405 | -1 | -3 | x
CCn1c2ccccc2c2cc(NC(=O)c3coc(=O)c(Br)c3)ccc21 | 0 | x | -17 | x | x | x | x
Cc1ccc(C(=O)N/N=C/c2cccnc2)cc1Cl | x | -1 | -5 | 3030 | 0 | -2 | x
O=C(O)/C(=C\c1cccc(OCc2ccccc2)c1)c1ccc(F)cc1 | 16* | -2 | 19 | 5319 | 1 | 8 | 6
CC1=NN(C(=O)c2ccccc2Cl)C(O)(c2cccnc2)C1 (stereo not drawn) | 5 | -8 | 13 | 4330 | 1 | -4 | x
Cc1cc(C)cc(C(=O)OCCCN(C)C2CN(Cc3cn(Cc4ccc([N+](=O)[O-])cc4)nn3)S(=O)(=O)C2)c1 (stereo not drawn) | x | x | -1 | x | x | x | x
Clc1ccc2c(-c3ccccc3)nc(-c3cccs3)nc2c1 | x | -1 | -4 | 5646 | 0 | 4 | x
Cc1ccc(-c2cc(C(=O)NN=Cc3ccc(-c4ccccc4)cc3)[nH]n2)cc1 | x | x | -12 | x | x | x | x
COC(=O)[C@]12C[C@H](CC(=O)NCc3cccc(C(F)(F)F)c3)C(=O)N(CCC3=CCCCC3)C1=C[C@H](C1CCCC1)O[C@@H]2C | x | x | 26 | x | x | x | x
O=S(=O)(c1ccsc1)N1CC=C(c2ccccc2)CC1 | 2 | 0 | -2 | 4366 | -1 | 1 | x
CC1CCN(c2ccc3nnc(CCC(=O)NCCCOC(C)C)n3n2)CC1 | 16* | -4 | 9 | 3838 | -4 | 7 | -1
O=C(CCCc1ccccn1)c1ccc(-c2ccccc2)cc1 | x | -2 | -4 | 3853 | -1 | 0 | x
CCOC(=O)c1ccc(NC(=O)CN2C(=O)C(CC)SC(CC)C2=O)cc1 (stereo not drawn) | 13* | -2 | 3 | 2467 | 0 | -7 | -2
COc1ccc(N(Cc2cc(=O)[nH]c3ccccc23)C(=O)CCl)cc1 | 16* | -20 | -18 | 3658 | -1 | 0 | 25*
Cc1ccc(-c2nnn(CC(=O)N(c3cccc(O)c3)C(C(=O)NC(C)(C)C)c3cccs3)n2)o1 (stereo not drawn) | 0 | -2 | x | 16505* | 0 | 0 | x
O=c1[nH]c(=O)n(-c2ccccc2F)c(O)c1/C=C1\C=Nc2ccccc21 | 29* | -8 | -4 | 4154 | 1 | 2 | 38*
CC1(C(=O)Nc2ccc3nc[nH]c3c2)CCN1C(=O)C1(c2ccccc2)CCCC1 (stereo not drawn) | x | 0 | 2 | 3931 | 0 | -6 | x
Cc1ccc(C)c(S(=O)(=O)N2CCN(C(=O)c3cc(S(=O)(=O)NCc4ccccc4)ccc3C)CC2)c1 | 2 | -3 | -6 | 4320 | 2 | 7 | x
CCOC(=O)C1CCN(C(=O)c2ccc3c(c2)NC(=O)/C(=C\c2cccc(C)c2)S3)CC1 | 13* | -2 | 10 | 4375 | -1 | 3 | 1
CCc1c(C)sc(NC(=O)Cc2ccccc2OC)c1C(=O)N1CCOCC1 | 13* | 0 | -8 | 4978 | 3 | 0 | 0
O=C(CSc1nnc(SCc2cccc3ccccc23)s1)c1ccc(F)cc1 | x | x | 1 | x | x | x | x
SMILES | SARS 3CLpro inh-1 | Anthrax LF prot | CCHF vOTU inh | Autofluor counter | BoNT A protease | BoNT-F LC inh | SARS 3CLpro inh-2
O=S(=O)(c1cccc(NC(=S)N2CCN(c3ccccc3)CC2)c1)C(F)F | 13* | 2 | -2 | 2748 | -1 | -8 | 3
CC(C)(C)C(=O)NC(=S)Nc1sc2c(c1C#N)CCCCC2 | 34* | 2 | -16 | 2496 | 0 | -6 | 3
COc1ccc(Oc2nc3ccccc3nc2C(F)(F)F)cc1 | 4 | -2 | 19 | 23577* | -2 | -4 | x
CN1OC[C@@H]2CN(Cc3ccc(Cl)cc3)[C@H](c3ccc(-n4ccnc4)cc3)C[C@@H]21 | x | 0 | 11 | 4902 | -1 | -11 | x
COCCOc1ccc(C(F)(F)F)cc1NC(=O)COC(=O)c1cc([N+](=O)[O-])ccc1N1CCOCC1 | 0 | -4 | 8 | 5973 | -2 | -1 | x
NC(=O)C1CCN(Cc2nc3ccccc3c(=O)[nH]2)CC1 | -3 | 1 | 6 | 23828* | 0 | -1 | x
CCOC(=O)c1c(C)c(C(=O)NC2CCCCCC2)c(C)n1C | -2 | 3 | -18 | 21622* | u | 5 | x
Cc1ccc(NC(=O)CCC(=O)NNC(=O)C(c2ccccc2)c2ccccc2)c(C)c1 | 14* | -6 | -8 | 16054 | 1 | -1 | 0
Cc1ccc(CN2C(=O)CCC2C(=O)NCCCN2CCOCC2)cc1 (stereo not drawn) | -2 | 3 | 1 | 2760 | 0 | -5 | x
O=C(O)c1ccc(N2N=C(c3ccccc3)CC2c2ccccc2)cc1 (stereo not drawn) | 13* | 1 | -145 | 2826 | 2 | u | 7
CCOC(=O)[C@]12CCCCC/C=C\1N(Cc1ccc(OC)cc1)C(=O)[C@H]2CC(=O)NCCCOC | x | x | -1 | x | x | x | x
CCc1nc(OCc2ccccc2)c2sc3nc4c(cc3c2n1)COC(C)(C)C4 | 3 | -8 | -8 | 21172* | u | 8 | x
COC(=O)[C@@H](NC(=O)Nc1ccc(OC)cc1)C(C)C | 1 | -4 | -2 | 8405 | -1 | -2 | x
Cc1ccc(OCC(=O)N/N=C/c2ccc([N+](=O)[O-])o2)cc1 | 13* | -18 | 16 | 4189 | -1 | -2 | -6
O=C(C1CC(c2ccccc2O)=NO1)N1CCC2(CC1)OCCO2 (stereo not drawn) | 2 | 0 | -11 | 20077* | 6 | 7 | x
N#Cc1ccc(CSc2nnc(NC(=O)c3ccc4ncsc4c3)s2)cc1 | 13* | -2 | 4 | 4624 | -3 | -20 | 43*
Cc1ccc(NC(=O)CN(C)C(=O)c2cccnc2Nc2cccc(C(F)(F)F)c2)cc1 | 13* | -8 | 12 | 5534 | -1 | 1 | 12
COc1cc2c(cc1OC)C(c1cc(Br)ccc1F)N(C(=O)CCl)CC2 (stereo not drawn) | 22* | 0 | -15 | 4316 | 1 | u | 34*
O=C(c1ccccc1NS(=O)(=O)c1ccccc1)N1CCCCCC1 | -2 | -14 | 16 | 3317 | -5 | 4 | x

Screens as filed in PubChem.
